Laboratory results published in PubChem BioAssay (NCATS).
Records with an inconclusive call do not appear. A call without a number means that no potency is given here. The source made the active and inactive calls. The call rests on the fitted dose curve; in most records, active means well fitted inhibition curve with a large enough effect; inconclusive means small, poorly fitted or top-dose-only effect; inactive means flat fitted curve, though single readings scatter.

biological target: Phospholipid hydroperoxide glutathione peroxidase GPX4 (Homo sapiens) (UniProt P36969); experiment: Primary qHTS Assay for Inhibitors of Recombinant Selenoprotein Glutathione Peroxidase 4 (GPX4) (AID 1845192); details: recombinant GPX4, GR-coupled NADPH fluorescence, 15 min; series mostly up to 50 µM; further: nearly all actives have a fitted effect of over 65% in size
Sequence (P36969 whole entry, looked up): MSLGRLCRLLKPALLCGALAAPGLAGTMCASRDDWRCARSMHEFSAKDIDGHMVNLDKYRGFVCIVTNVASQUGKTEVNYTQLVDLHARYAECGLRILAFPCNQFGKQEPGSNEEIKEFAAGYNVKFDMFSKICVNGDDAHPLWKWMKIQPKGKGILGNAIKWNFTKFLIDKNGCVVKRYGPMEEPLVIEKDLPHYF
Excerpt: Assay Provider: Elias S.J. Arner MD PhD.
Department of Medical Biochemistry and Biophysics
Karolinska Institutet, Solna, Stockholm, Sweden
Selenoprotein glutathione peroxidases (GPX), like the ubiquitously expressed GPX1 and the ferroptosis modulator GPX4, enact their antioxidant activities by reducing hydroperoxides using glutathione. […] GPX1 and GPX4 inhibitors have thus shown promise as anti-cancer agents. Existing inhibitors are often promiscuous, or modulate GPX activity only indirectly, so novel direct inhibitors identified through screening against GPX1 and GPX4 could be valuable. Here, we developed optimized glutathione reductase (GR)-coupled GPX assays for the biochemical high-throughput screen (HTS) of almost 12,000 compounds with known mechanisms of action. Initial hits were triaged using a GR counter-screen, assessed for isoform specificity using a separate GPX2 assay, and were assessed for general selenocysteine-targeting activity using a thioredoxin reductase (TXNRD1) assay. With this suite of assays, we identified novel GPX1/GPX2- and GPX4-specific inhibitors and can here present a validated pipeline for future discovery research for selenoprotein-targeting agents.
SEQUENCE No. (e.g., 1, 2, 3, etc.); […] (e.g., Cells, Incubation, Reagent, etc.); VALUE; DESCRIPTION.
1; Reagent 1; 3 uL; 333.33 nM GPx4 enzyme or no enzyme control in 1536-well, black, solid Greiner assay plate.
2; Compound; 25 nL; Kalypsis pin tool (Wako USA) equipped with a 1536-well pin head.
3; Incubation; 30 min; room temperature.
4; Reagent 2; 1 uL; 500 nM GR, 5 mM GSH, 2.5 mM NADPH solution
5; Reagent 3; 1 uL; 2.5 mM CHP in 50% EtOH.
6; Detection; Fluorescence; ViewLux microplate reader, excitation 340 nm and emission 450 nm.
7; Incubation; 15 min; room temperature.
8; Detection; Fluorescence; ViewLux microplate reader, excitation 340 nm and emission 450 nm.
NOTES (numbers refer to Sequence numbers above)
1. 3 µL of 333.33 nM GPX4 and 0.016% BSA in assay buffer (50 mM Tris-HCl, 2 mM EDTA (pH 7.5), 150 mM NaCl) was added to columns 3-48 of 1536-well plates using a BioRAPTR Flying Reagent Dispenser (Let's Go Robotics (LGR), Carlsbad, CA). A no-enzyme control (0.01% BSA in TES assay buffer) was added to columns 1-2.
2. 25 nL, library and DMSO controls were added to each well with a pin tool (Kalypsys).
3. The assay plates were incubated for 30 minutes at room temperature.
4. 1 µL of master mix (500 nM glutathione reductase (GR), 5 mM reduced glutathione (GSH), 2.5 mM NADPH in assay buffer) was added.
5. 1 µL of cumene hydroperoxide (CHP) ([2.5 mM] in 50% EtOH) was then added within 5 minutes to initiate the reaction. Final concentrations were: 200 nM GPX4, 1 mM GSH, 0.5 mM CHP, 0.5 mM NADPH, 100 nM GR, 0.01% BSA.
6. Initial fluorescence readout (t=0) at 340/450 nm was measured using a ViewLux multimodal detector (PerkinElmer, Waltham, MA).
8. Endpoint fluorescence readout (t=15) at 340/450 nm was measured 15 min after room temperature incubation.

SMILES | Potency
CN(CCO)C1CCN(c2ccc(Nc3ncc4c5ccnc(F)c5n(C5CCCC5)c4n3)nc2)CC1 | inactive
O=c1c(-n2ccnn2)c[nH]n1-c1cc(N2CCOCC2)ncn1 | inactive
COc1ccc(NS(=O)(=O)c2sc3ccc(Cl)cc3c2C)cc1N1CCNCC1 | inactive
CC(=O)N1CCN([C@H]2CCN(C(=O)N(C)[C@H](C)c3cc(C(F)(F)F)cc(C(F)(F)F)c3)[C@@H](c3ccc(F)cc3C)C2)CC1 | inactive
C=C(C)[C@@H]1CC[C@]2(C(=O)O)CC[C@]3(C)C(CCC4[C@@]5(C)C[C@@H](O)[C@H](O)C(C)(C)C5CC[C@]43C)C12 (stereo not given in full) | inactive
CC(=O)N[C@@H](CC(=O)O)C(=O)N[C@@H](CCC(=O)O)C(=O)N[C@H](C(=O)N[C@@H](CC(=O)O)C(=O)Nc1ccc2c(C)cc(=O)oc2c1)C(C)C | inactive
CCOC(=O)CN[C@@H](C(=O)N1CC[C@H]1C(=O)NCc1ccc(/C(N)=N/O)cc1)C1CCCCC1 | inactive
Oc1ccc(Nc2nc(-c3ccc(Cl)cc3)cs2)cc1 | inactive
COc1cc(O)c(C(=O)CCc2ccc(O)cc2)c(O[C@@H]2O[C@H](CO)[C@@H](O)[C@H](O)[C@H]2O)c1 | inactive
Cn1cc(-c2cnc3ccc4ccc(CS(=O)(=O)NCc5ccccn5)cc4c(=O)c3c2)cn1 | inactive
CC(C)n1cnc2c(Nc3cccc(Cl)c3)nc(NCCO)nc21 | inactive
COc1cc(-c2cc(-c3ccc(N4CCNCC4)cc3)cnc2C)cc(OC)c1OC | inactive
COc1cc(O)ccc1OCCNCC(O)COc1cccc2[nH]c3ccccc3c12 (stereo not given) | inactive
Nc1ncnc(Nc2ccc(OCc3ccccc3)c(Cl)c2)c1/C=N/OCCN1CCOCC1 | inactive
CN(C)C(=O)c1cc2cnc(Nc3ccc(N4CCNCC4)cn3)nc2n1C1CCCC1 | inactive
C[N+]1(C)[C@@H]2CC[C@H]1CC(OC(=O)C(O)c1ccccc1)C2 (stereo not given in full) | inactive
CCN(CCCOc1ccc2c(Nc3cc(CC(=O)Nc4cccc(F)c4)[nH]n3)ncnc2c1)CCOP(=O)(O)O | inactive
CCCc1c(C(C)C)nc(C(C)C)c([C@@H](C)O)c1-c1ccc(F)cc1O | inactive
CCCCC(=O)N(Cc1ccc(-c2ccccc2-c2nn[nH]n2)cc1)C(C(=O)O)C(C)C (stereo not given) | inactive
CNC(=O)c1c(C)oc2cc(Oc3ncnc4cc(OC)c(OC)cc34)ccc12 | inactive

SMILES | Potency
C=C1C(=O)O[C@@H]2/C=C(/C)CC3C=C(C[C@H](OC(=O)/C(C)=C\C)[C@@H]12)C(=O)O3 (stereo not given in full) | inactive
Cc1[nH]c(/C=C2\C(=O)Nc3ccc(F)cc32)c(C)c1C(=O)NC[C@H](O)CN1CCOCC1 | inactive
CC1OC2O[C@H]3[C@@H](OCC(O)[C@H]3O)OC(=O)C34CCC(C)(C)CC3C3=CCC5C6(C)CC(O)C(OC7OC(CO)C(O)C(O)C7O[C@@H]7OC[C@H](OC(=O)CC(C)(O)CC(=O)OC1C(OC1OCC(O)C(O)C1O)C2O)[C@@H](O)[C@H]7O)C(C)(CO)C6CCC5(C)C3(C)CC4 (stereo not given in full) | inactive
N[C@@H](C(=O)N[C@@H]1C(=O)N2C(C(=O)O)=C(CSc3cn[nH]n3)CS[C@H]12)c1ccc(O)cc1 | inactive
O=C1NC(=O)/C(=C/c2ccc3nccc(-c4ccncc4)c3c2)S1 | inactive
Cc1ccc(CCCO)c(NCc2ccc3nc(NCCCN4CCOCC4)n(Cc4nc(C)ccc4O)c3c2)c1 | inactive
C[C@@H](O[C@H]1OCCN(Cc2n[nH]nc2CN(C)C)[C@H]1c1ccc(F)cc1)c1cc(C(F)(F)F)cc(C(F)(F)F)c1 | inactive
CC[C@H](CO)Nc1nc(Nc2cccc(-c3ccccn3)c2)c2ncn(C(C)C)c2n1 | inactive
CCC(=O)Nc1cccc(Oc2nc(Nc3ccc(N4CCN(C)CC4)cc3OC)ncc2Cl)c1 | inactive
N#C[C@@H]1C[C@@H]2C[C@@H]2N1C(=O)[C@@H](N)C12CC3CC(CC(O)(C3)C1)C2 | inactive
CC[N+](CC)(CC)CC | inactive
CCOP(=O)(Cc1ccc(C(=O)Nc2ccc(Br)cc2C#N)cc1)OCC | inactive
FC(F)(F)c1ccc(CNc2ccc(Cc3c[nH]c4ncccc34)cn2)cc1 | inactive
C[C@@H](c1nc(-c2ccc(C#N)cc2)cs1)[C@](O)(Cn1cncn1)c1cc(F)ccc1F | inactive
CC(=O)Nc1ccc(C(=O)Nc2ccccc2N)cc1 | inactive
COc1ccc2c(c1)CC[C@@H]1[C@@H]2CC[C@]2(C)[C@@H](NCCCCCCN3C(=O)C=CC3=O)CC[C@@H]12 | inactive
C=CC(=O)N1CCN(C(=O)c2cc(-c3cc(Cl)ccc3Cl)c(Cl)cc2OC)CC1 | inactive
C[S+](CC[C@H](N)C(=O)O)C[C@H]1O[C@@H](n2cnc3c(N)ncnc32)[C@H](O)[C@H]1O (stereo not given in full) | inactive
CN1CCN(c2nc(C3=C(c4c[nH]c5ccccc45)C(=O)NC3=O)c3ccccc3n2)CC1 | inactive
CC1CCCC(SCC(O)C(=O)O)CC(=O)c2c(O)cc(O)cc2CC(=O)O1 (stereo not given) | inactive
